# Results from PubChem BioAssay.
# Key:
# [1] = molecular target: Tumor necrosis factor receptor superfamily member 10B (Homo sapiens) (UniProt O14763); assay: caspase-8 TRAIL sensitization, hit retest, confirmation, cell-based, NB7+caspase-8, with/without TRAIL, luminescence panel (AID 651596); details: NB7 neuroblastoma + caspase-8, TRAIL sensitization, luminescence viability, with TRAIL, mean of runs, at 10 µM, stronger effect = higher value
# [2] = as above; details: NB7 neuroblastoma + caspase-8, without TRAIL, luminescence viability, without TRAIL, mean of runs, at 10 µM
# [3] = molecular target: Tumor necrosis factor receptor superfamily member 10B (Homo sapiens) (UniProt O14763); assay: TRAIL sensitizers in caspase-8 expressing neuroblastoma cells, dose response, NB7 cells plus caspase-8, luminescence, panel (AID 652002); details: NB7 neuroblastoma +caspase-8, TRAIL sensitization, luminescence viability, NB7+Caspase-8, with TRAIL, run 1; at 12.5 µM (top of the series)
# [4] = molecular target: Tumor necrosis factor receptor superfamily member 10B (Homo sapiens) (UniProt O14763); assay: as above; details: NB7 neuroblastoma +caspase-8, TRAIL sensitization, luminescence viability, NB7+Caspase-8, with TRAIL, run 2; at 12.5 µM (top of the series)
# [5] = as above; details: NB7 neuroblastoma +caspase-8, no TRAIL, compound-alone cytotoxicity counter-screen, luminescence viability, NB7+Caspase-8, run 1; at 12.5 µM (top of the series) unless noted
# [6] = as above; details: NB7 neuroblastoma +caspase-8, no TRAIL, compound-alone cytotoxicity counter-screen, luminescence viability, NB7+Caspase-8, run 2; at 12.5 µM (top of the series) unless noted
# Sequence of Tumor necrosis factor receptor superfamily member 10B (Homo sapiens) (O14763 whole entry, looked up): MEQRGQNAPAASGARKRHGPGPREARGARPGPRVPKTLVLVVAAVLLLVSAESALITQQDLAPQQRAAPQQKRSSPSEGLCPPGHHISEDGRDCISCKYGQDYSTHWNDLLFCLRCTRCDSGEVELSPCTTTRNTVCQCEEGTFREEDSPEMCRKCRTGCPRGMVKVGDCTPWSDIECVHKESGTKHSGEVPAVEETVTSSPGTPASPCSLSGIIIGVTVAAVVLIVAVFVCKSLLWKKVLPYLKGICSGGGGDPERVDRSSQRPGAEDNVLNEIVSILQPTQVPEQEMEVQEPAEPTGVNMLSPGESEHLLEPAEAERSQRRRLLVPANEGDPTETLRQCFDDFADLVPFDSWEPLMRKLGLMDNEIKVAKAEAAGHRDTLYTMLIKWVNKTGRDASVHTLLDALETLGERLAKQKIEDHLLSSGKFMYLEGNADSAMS
SMILES,activity [1] [%],activity [2] [%],"activity, % sensitization [3] [%]","activity, % sensitization [4] [%]","activity, % sensitization [5] [%]","activity, % sensitization [6] [%]"
COC(=O)CSc1ncnc2c1sc1nc3c(cc12)COC(C)(C)C3,82.5,86.8,–,–,–,–
COc1ccc(C2=NN(C(=O)COC(=O)c3ccc(S(C)(=O)=O)c([N+](=O)[O-])c3)C(c3ccco3)C2)cc1 (centres undefined),92.5,98.5,–,–,–,–
O=C(N/N=C/c1cccnc1)c1ccc2c(c1)OCCO2,76.2,67,–,–,–,–
Cc1ccc(C2=NS(=O)(=O)N(C)C(C(=O)NCc3cccs3)=C2)cc1,5.95,0.8,–,–,–,–
CN(C)CCCN(C(=O)c1ccc(S(=O)(=O)N(C)C2CCCCC2)cc1)c1nc2ccc(Br)cc2s1,46.2,45,–,–,–,–
O=C(Nc1ccc2[nH]ccc2c1)c1cccs1,64,52.9,48.2,52.7,46.5,43.5
COc1ccc(/C=C(\C#N)C(=O)OCC(=O)Nc2ccc(-c3nc4ccc(C)cc4s3)cc2)cc1,42.9,27.9,–,–,–,–
O=C(NC1=NCCS1)c1cc2ccccc2o1,56.6,48.6,45.6,47,8.75,39.6
O=C(CCl)Nc1ccc(-c2ccccc2)cc1,99.3,99.7,–,–,–,–
CCOc1ccc(C(=O)Nc2cc(C)ccn2)cc1,95.2,96.3,–,–,–,–
Cc1cccc(NC(=S)NC(=O)c2ccc(-c3ccccc3)cc2)n1,55.5,55.3,–,–,–,–
COc1cc(SC)ccc1C(=O)Nc1nccs1,83.3,84.3,–,–,–,–
Cc1ccc2nc(NC(=O)c3ccco3)sc2c1,80.4,76.2,–,–,–,–
CCCNC(=O)c1ccc(-c2nc3ccccc3s2)s1,87.8,83.5,–,–,–,–
CC(C)Cc1nc2oc3c(Cl)ncnc3c2c2c1CCCC2,55.5,49.8,-5.07,-15,-9.85,-8.86
Cc1ccc(-c2nc(NC(=O)c3nn(C)cc3[N+](=O)[O-])sc2C)cc1C,98.1,99.1,–,–,–,–
Cc1ccc(-c2nn3c(C)nnc3c3ccccc23)cc1S(=O)(=O)NCc1ccccc1,48.2,51.6,–,–,–,–
O=C(NC(=S)Nc1nc2ccccc2s1)c1ccco1,77.7,64.4,–,–,–,–
CCOc1cc(C(=O)O/N=C(\N)c2ccccn2)cc(OCC)c1OCC,91.1,78.5,–,–,–,–
CSc1ccc(/C=C/c2ccc3cccc(O)c3n2)cc1,48.5,53.9,31.9,41.1,23.2,36.6
CN(C)CCCN(C(=O)c1ccc(C(=O)c2ccccc2)cc1)c1nc2ccc(F)cc2s1,64.6,34.9,12.1,3.85,0.995,25.8
COc1ccc(/C=N/Nc2nc3ccccc3c(=O)n2-c2ccccc2)cc1OC,62.5,48.6,47.9,45.1,41,44.3
Cc1cccc(NC(=O)c2ccc3c(c2)OCCO3)c1,85,83.5,–,–,–,–
c1ccc2sc(NN=C3CCCCCC3)nc2c1,59.8,46.7,–,–,–,–

SMILES,activity [1] [%],activity [2] [%],"activity, % sensitization [3] [%]","activity, % sensitization [4] [%]","activity, % sensitization [5] [%]","activity, % sensitization [6] [%]"
O=C1Cc2c(-c3ccccc3)cc(-c3cccc(Cl)c3)nc2-c2ccccc2N1,52.9,39.5,-1.76,-0.0597,-14.1,-20.4
O=c1cc(-c2c(F)c(F)c(F)c(F)c2F)oc2ccccc12,98.1,92.1,–,–,–,–
O=c1cc(-c2ccccc2)nc2cc(-c3ccc(F)cc3)[nH]n12,57.6,47,5.68,-3.23,-19,-21.3
CCOC(=O)c1ccc(N/C=C/C(=O)c2ccco2)cc1,52.7,46.1,24.1,9.37,0.326,6.5
Cc1ccc(S(=O)(=O)N2C[C@H]3[C@H]4C(=O)N(C5CCCCC5)C(=O)[C@H]4CC(=O)[C@H]3[C@@H]2c2cccc3ccccc23)cc1,-8.53,-13.6,–,–,–,–
Cc1ccc(NC(=O)c2ccccc2O)cc1,61,48.8,28,37.1,29,31.3
Nc1nc(N)c2cc(CNc3ccc(Cl)c(Cl)c3)ccc2n1,85.2,73.4,–,–,–,–
Clc1ccc(-c2nnc(SCc3ccon3)o2)c(Cl)c1,51.8,58.7,–,–,–,–
Cc1ccc(C(=O)COC(=O)c2ccc3c(c2)C(=O)N(c2cccc4ncccc24)C3=O)cc1,54.7,43.5,–,–,–,–
O=C(CSc1ncnc2nc[nH]c12)c1ccc(Cl)cc1,57.6,66,–,–,–,–
O=C(NCC1CC1)c1ccc2c3n(nc2c1)-c1ccccc1CO3,89.8,89.5,–,–,–,–
Cc1ccc(C(=O)N/C(=C\c2ccc(-c3ccccc3[N+](=O)[O-])o2)C(=O)NCCCN2CCOCC2)cc1,24.6,48.9,–,–,–,–
Cn1c(=O)c2c(SCC(=O)Nc3ccccc3F)nc(C3CC3)nc2n(C)c1=O,50.8,44.9,-6.81,-10.3,-1.87,-25.4
CC1CCC(C(C)C)C(OC(=O)Cn2c(-c3ccccc3)[n+](C)c3ccccc32)C1 (centres undefined),70.2,61.2,–,–,–,–
CC(C)(C)c1ccc(-c2noc(CCC(=O)Nc3cccnc3)n2)cc1,48.3,50.9,–,–,–,–
COc1ccc2[nH]c(C(=O)Nc3cccc(C)n3)cc2c1,58.8,59.5,–,–,–,–
CCOC(=O)c1cc2c(C)n(-c3ccc(C)cc3)c(C)c2ccc1=O,74.9,63.9,–,–,–,–
Cc1ccc2cc(NC(=O)c3cccc(F)c3)ccc2n1,21.3,10.6,–,–,–,–
COc1ccc(-c2cc(C(=O)N/N=C/c3cccnc3)c3ccccc3n2)cc1,45.5,40.8,22.7,33.2,21.2,40.4
O=c1c2ccccc2oc2ccc(C#CC3(O)CCCCC3)cc12,86.2,84.8,–,–,–,–
CCOC(=O)c1sc(NC(=O)Nc2ccc(F)cc2)nc1C,56.6,44.6,29,12.6,-5.48,-3.68
CC(C)(C)OC(=O)[C@H](Cc1ccccc1)NC(=O)c1[nH]cnc1C(=O)Nc1ccccc1F,54.9,54.8,16.8,-4.6,6.22,2.55
COC(=O)[C@]12CCCCC=C1N(Cc1cccc3ccccc13)C(=O)[C@H](CC(=O)NCc1ccc(OC)c(OC)c1)C2,66.4,53,24.8,43,16.7,36.7
c1ccc(Nc2nnc(-c3cccnc3)s2)cc1,57.6,40.5,46.2,42.2,-5.23,-13.3

SMILES,activity [1] [%],activity [2] [%],"activity, % sensitization [3] [%]","activity, % sensitization [4] [%]","activity, % sensitization [5] [%]","activity, % sensitization [6] [%]"
CC(C)C[C@H](NC(=O)c1nc[nH]c1C(=O)N[C@@H](CCCCNC(=O)OC(C)(C)C)C(=O)OC(C)(C)C)C(=O)OCc1ccccc1,77.7,20.4,-36.8,-15.7,-4.5,-28.8
COc1ccc(OCC(=O)N/N=C/C=C/c2ccccc2)cc1,59.4,45.4,44.7,46.1,31.1,41.1
O=C(NNC(=O)c1cc(OCC(F)(F)F)ccc1OCC(F)(F)F)c1ccc(Cl)c(Cl)c1,63.5,50.9,-9.65,2.58,-2.88,0.592
Nc1ccccc1C(=O)NN=Cc1cccc([N+](=O)[O-])c1,66.6,42.9,44.8,53.8,-5.65,35.3
O=c1[nH]c(N/N=C\c2ccc3c(c2)OCO3)nc2ccccc12,53.6,50.5,33.9,44.5,38.2,35.1
CCOc1ccc(-c2nnc(-c3ccccc3)o2)cc1,56,47.3,39.4,39.8,11.9,-2.15
CCCCCCCn1c2c(c(=N)c3ccccc31)CCC2,64.8,51.8,30.9,38.9,0.756,28
O=C(NCC1CCCO1)c1ccc2c3n(nc2c1)-c1ccccc1CO3 (centres undefined),52.9,54.6,29.1,41.5,21,11.7
Cc1nc2cc(NC(=O)Nc3cccc([N+](=O)[O-])c3)ccc2n1C,64.2,54.4,44.4,49.5,0.985,3.35
Cn1nnc(NC(=O)c2ccc(C(C)(C)C)cc2)n1,58.1,51.8,47.5,61.4,-4.98,39.7
C/C(=N\NC(=O)c1csc(C)c1C)c1ccco1,46.9,40.4,34.8,13.8,22.5,-4.13
CCC(C)c1ccc(O)c(NC(=S)NC(=O)c2cccs2)c1 (centres undefined),56.5,54.3,40.5,49.3,56.2,41.9
O=C(Nc1ccc(C(=O)O)cc1)/C(=C\C=C\c1ccccc1)NC(=O)c1ccccc1Cl,63.6,53.1,43.1,38.4,36.3,45.9
CCOc1ccc(/C=C/C(=O)Nc2cccc(C(C)=O)c2)cc1,50.7,37.2,14.7,23.8,37.9,17.4
COc1cc(SC#N)ccc1N=Cc1c(C)[nH]n(-c2ccc(Cl)cc2)c1=O,66.9,41.2,-29.2,-11.6,-15.4,-20.1
COc1ccc(-c2nnc(SCC(=O)c3[nH]c(C)c(C(C)=O)c3C)o2)cc1,54.1,53.9,-37,-7.9,-20.2,-16.4
O=C(Oc1c(CN2CCOCC2)cc(Cl)c2cccnc12)c1cccs1,53.1,53.5,24.4,44.5,8.65,-4.1
Cc1ccn2cc(C(=O)Nc3ccc4c(c3)OCCO4)nc2c1,58.2,50.8,38.4,40.7,47.9,50.7
C/C(=N\NC(=O)c1n[nH]c2c1CCC2)c1ccco1,55.8,51.4,28.7,33.5,27.9,24.1
CCOC(=O)c1cnc2c(-c3ccccc3)cnn2c1N,62.2,54.7,38.5,22.1,13.3,5.35
Cc1cc2nc(-c3ccc(SCC(=O)Nc4nccs4)nc3)[nH]c2cc1C,58,46.6,5.16,48.9,-17.8,0.327
O=C(N/N=C/c1ccc2cccnc2c1)c1ccco1,47.2,37,37.5,50.7,39.1,35.6
CCOc1ccc(NC(=O)c2ccco2)cc1,55.9,49.6,43,43.3,45.1,31.6
O=C(NC(=S)Nc1nc2c(s1)CCCC2)c1ccccc1,69.8,47.3,-8.98,47.5,2.65,-0.817
